# Screening data deposited in PubChem BioAssay by National Center for Advancing Translational Sciences (NCATS).
# A selection: hits, their analogues and other compounds. The true share with any hit is near 12%.
# BAZ2B block = qHTS Assay for Inhibitors of BAZ2B. Bromodomain adjacent to zinc finger domain protein 2B (Homo sapiens), Q9UIF8. AlphaScreen BAZ2B-H3K14Ac peptide displacement. Potency, µM (highest dose often 114 µM), inactives show at the top dose activity change, negative = inhibition, usual class: inhibitors. 360,000 compounds, 4.4% hits. AID 504333, 2011; note: % is set by controls: 0 for no effect and ±100 for the full control effect; nearly all actives have a fitted effect of over 60% in size
#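 Complex of BAZ2B and biotin-H3K14Ac (50 nM apiece) forms over 30 min at RT, then faces library compounds up to 110 uM for another 30 min; AlphaScreen beads added, 20 min dark incubation, luminescence read.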
# L3MBTL1 inh = qHTS Assay for the Inhibitors of L3MBTL1. Lethal(3)malignant brain tumor-like protein 1 (Homo sapiens), Q9Y468. AlphaScreen L3MBTL1–H3K9me1 peptide binding. Potency, µM (top dose mostly 57.1 µM), without a hit: at the top dose activity, negative = inhibition, usual class: inhibitors. 230,000 compounds, 0.66% hits. AID 485360, 2010; note: % is set by controls: 0 for no effect and ±100 for the full control effect; nearly all actives have a fitted effect of over 60% in size
#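 AlphaScreen proximity signal between nickel-chelate acceptor and streptavidin donor beads (final 10 ug/mL) reports binding of 50 nM L3MBTL1 to 75 nM biotin-H3 K9me1 peptide; complex incubated with compounds 30 min at room temperature; cefsulodin titration as control.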
# HP1b binding inh = HTS for Inhibitors of HP1-beta Chromodomain Interactions with Methylated Histone Tails | 390,000 compounds, 0.56% hits | AlphaScreen HP1-beta / biotin-H3K9me3 peptide binding | AID 540317, 2011 | Potency, µM (doses to about 114 µM), without a hit: at the highest dose activity change, negative = inhibition, actives largely listed as inhibitors; note: nearly all actives have a fitted effect of over 70% in size
#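 AlphaScreen: HP1-beta (50 nM) preformed 30 min with biotin-H3(1-18)K9me3 peptide (50 nM) in PBS pH 7.4, 0.01% Tween-20. Compound added for 30 min at RT, then streptavidin donor/nickel chelate acceptor beads (10 ug/mL) for 30 min.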
# JMJD2A Tudor = qHTS Assay for Inhibitors of JMJD2A-Tudor Domain; Lysine-specific demethylase 4A (Homo sapiens), O75164; AlphaScreen JMJD2A-Tudor / H3K4me3 peptide binding; Potency, µM (doses to about 114 µM), inactives show at the highest dose activity change, negative = inhibition, usual class: inhibitors; 390,000 compounds, 4.4% hits; AID 504339, 2011; note: % is set by controls: 0 for no effect and ±100 for the full control effect; nearly all actives have a fitted effect of over 50% in size
# Sfp PPTase inh = qHTS Assay for Inhibitors of Bacillus subtilis Sfp phosphopantetheinyl transferase (PPTase); 310,000 compounds, 3.5% hits; AID 1490, 2009; 4'-phosphopantetheinyl transferase ffp (Bacillus subtilis), Q9F4F7; Potency, µM, without a hit: largest response in the series, negative = inhibition, hits mostly inhibitors; Biochemical Sfp PPTase activity, qHTS;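 note: the enzyme is Sfp with the accession as filed and its product quenches rhodamine fluorescence; 0% = enzyme reaction without inhibitor and -100% = no enzyme wells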
#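 Sfp 15 nM + cpd, 15 min RT; start w/ rhodamine-CoA 5 uM, BHQ-2-YbbR 12.5 uM (final); 50 mM Hepes pH 7.6, 10 mM MgCl2, 0.01% NP-40, 0.01% BSA; read 525/598 nm at 0 and 30 min.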
# G9a block = qHTS Assay for Inhibitors of Histone Lysine Methyltransferase G9a | Histone-lysine N-methyltransferase EHMT2 (Homo sapiens), Q96KQ7 | G9a H3K9 monomethylation, AlphaScreen, 2 h | Potency, µM (titrated, usually from 102 µM), for the others: top-dose activity, negative = inhibition, usual class: inhibitors | 350,000 compounds, 8.8% hits | AID 504332, 2011; note: % is set by controls: 0 for no effect and ±100 for the full control effect; nearly all actives have a fitted effect of over 75% in size
#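 AlphaScreen detection with an anti-monomethyl H3K9 antibody quantified product after a 2 h room-temperature reaction containing 500 nM biotinylated H3K9 peptide, 20 µM SAM and 20 nM enzyme, which had been preincubated 15 min with compound.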
# The depositor's hits bear a star; ? = inconclusive; . = no result given; [ ] = another dose, or the depositor's remark. Calls come from the whole dose curve; as a rule, active = well fitted curve in the direction sought with a large enough effect; inconclusive = small, poorly fitted or top-dose-only effect, or another doubt; inactive = no such curve, though single readings can be large; an effect the other way counts as inactive or inconclusive. Potency is the fitted concentration of half-maximal effect.
SMILES,BAZ2B block,L3MBTL1 inh,HP1b binding inh,JMJD2A Tudor,Sfp PPTase inh,G9a block
Cc1ccc(Cl)cc1Nc1sc(C(=O)c2ccc(F)cc2)c(N)c1S(C)(=O)=O,-18.8%,.,53.0%,-9.7%,.,2.4%[59 µM]
Cc1cccc(Cl)c1OCCCn1ccnc1,28.2µM*,-3.1%,28.2µM*,7.94µM*,-23.6%,10µM*
N#Cc1c(-c2ccccc2)cc(-c2ccccc2)nc1SCCC(=O)O,3.0%,-0.9%,-11.4%,-22.4%,44.7µM*,.
COc1ccc(NC(=O)c2cc(=O)c3cc(C)cc(C)c3o2)cc1,4.3%,.,18.5%,-11.5%,.,4.3%[59 µM]
COC(=O)c1scc(-c2ccc(C)cc2)c1S(=O)(=O)Nc1ccc(F)cc1F,-1.5%,.,-6.2%,-14.3%,.,12.8%[59 µM]
CCOC(=O)N1CCN(C(=O)c2ccc3c(c2)N(Cc2ccccc2F)C(=O)c2ccccc2S3=O)CC1 (centres undefined),-16.5%,.,22.1%,-12.1%,.,3.4%[59 µM]
COc1cc2nc(CN(C)Cc3nc4ccccc4c(=O)[nH]3)[nH]c(=O)c2cc1OC,70.3%,.,37.3%,-2.1%,15.0%,35.9%[12.7 µM]
CC(OC(=O)CCc1nc2ccccc2[nH]c1=O)C(=O)c1ccccc1 (centres undefined),10.9%,.,29.9%,4.5%,8.7%,79.4µM*
CCCCNc1ccc(S(=O)(=O)c2cccc([N+](=O)[O-])c2)cc1[N+](=O)[O-],?,-15.3%,37.8%,-3.5%,0.5%,7.94µM*
COCCCNCCOCCOc1ccccc1-c1ccccc1,50.1µM*,-13.2%,?,2.51µM*,?,?
Cc1ccc(N2CC(C(=O)Nc3nc4ccc(S(C)(=O)=O)cc4s3)CC2=O)cc1 (centres undefined),?,.,35.0%,-22.1%,44.7µM*,.
C=CCn1c(C(c2ccccc2)c2ccccc2)n[nH]c1=S,-30.5%,-12.8%,23.1%,-17.7%[57.1 µM],-19.3%,10µM*
CC(C)[C@@H](CC(=O)N[C@@H]1CCNC[C@H]1C(=O)N[C@H](CC(=O)N[C@@H](CCC(=O)O)CC(=O)O)Cc1ccccc1)NC(=O)C[C@H](Cc1ccccc1)NC(=O)[C@@H]1CNCC[C@H]1N,.,.,.,.,-10.9%,.
O=C(Nc1nnc(C2=COCCO2)o1)C1CCCCC1,.,.,25.8%,?,-16.7%,-23.0%
Cc1c(N2C(=O)/C(=C3\C(=O)N(CC(=O)O)c4ccccc43)SC2=S)c(=O)n(-c2ccccc2)n1C,79.4µM*,6.8%,5.5%,-20.4%,?,.
Cc1ccc(C(c2sc3ncnn3c2O)N2CCCCC2)cc1 (centres undefined),9.7%,45.9%,23.1%,-19.0%,20.1%,13.8%[59 µM]
O=C(NCc1ccccc1)C(=O)Nc1c2c(nn1-c1ccc(F)cc1)CSC2,-0.9%,.,32.8%,-1.3%,.,17.5%[59 µM]
O=C(O)CN1C(=O)/C(=C/c2ccc(N3CCCCC3)o2)SC1=S,35.5µM*,31.6µM*,?,?,28.2µM*,25.1µM*
COc1ccc(C2=Nc3cccc4cccc(c34)N2)cc1,-36.8%,-14.3%,-3.6%,-26.7%,12.7%,?
CN(Cc1cnn(C)c1)C(=O)CC1C(=O)NCCN1Cc1cccc(Oc2ccccc2)c1 (centres undefined),-20.5%,-9.9%,8.1%,-22.4%,6.5%,25.1µM*
COc1ccc(C2NC(=O)NC(C)=C2[N+](=O)[O-])cc1OC (centres undefined),0.5%,4.1%,35.1%,4.3%,9.6%,22.8%[59 µM]
Cc1ccc(-c2nc(SCC(=O)NCC3CCCO3)c3c(=O)n(C)c(=O)n(C)c3n2)cc1 (centres undefined),6.6%,.,33.0%[57 µM],3.2%,.,8.4%[59 µM]
Cc1ccccc1-c1n[nH]c(=S)o1,-34.6%,1.2%,38.7%,?,-17.0%,12.6µM*
Cc1c(C(=O)Oc2cc(N)n(S(C)(=O)=O)n2)cccc1[N+](=O)[O-],?,.,8.1%,-21.7%,-26.8%,15.8µM*
O=C(O)CCC(=O)Nc1ccc(C(=O)N2CCCCC2)cc1,-1.3%,-1.1%,13.6%,-6.4%,13.2%,28.5%
SMILES,BAZ2B block,L3MBTL1 inh,HP1b binding inh,JMJD2A Tudor,Sfp PPTase inh,G9a block
Cc1ccc(C(c2sc3ncnn3c2O)N2CCC(C)CC2)cc1 (centres undefined),-3.8%,32.2%,44.3%,0.7%,10.2%,-2.0%[59 µM]
CCOc1ccc(C(=O)N/N=C/c2ccc(-c3ccc(S(=O)(=O)Nc4ncccn4)cc3)o2)cc1,79.4µM*,.,-6.3%,89.1µM*,-5.3%,-7.3%[12.7 µM]
COc1ccc(/C=C2\CCCC(C(=O)C(F)(F)F)=C2O)cc1OC,?,.,.,.,-13.0%,8.91µM*
COc1cccc(NC(=O)CN2CCN(CC(=O)Nc3ccc(F)cc3)CC2)c1,4.3%,.,62.7%,-11.4%,1.7%,35.5µM*
C=CCn1c(OCc2ccccc2)n[nH]c1=S,-17.0%,.,?,3.16µM*,-4.1%,8.91µM*
O=C(NCCOCCO)C(=O)Nc1c2c(nn1-c1ccc(F)cc1)CSC2,-2.7%,.,-6.6%,-1.6%,.,12.6µM*
CC1CCCCN1CCCNC(=O)c1[nH]c2ccccc2c1Sc1ccc(Cl)cc1 (centres undefined),-32.6%,.,32.2%,-15.2%,.,?
COc1ccc(C(=O)Cn2c(N3CCOCC3)nc3c2c(=O)n(C)c(=O)n3C)cc1,-2.0%,1.2%,.,.,21.1%,-0.1%
COc1cccc(NC(=O)CN2CCSc3ccccc32)c1,?,.,2.7%,-33.4%,63.1µM*,22.4µM*
CC(NC(=O)c1ccccc1Cl)C1COc2ccccc2O1 (centres undefined),1.3%,0.4%,24.1%,6.9%,-1.2%,-5.4%[59 µM]
N#Cc1c(NC(=O)c2ccncc2)sc2c1CCC2,50.1µM*,?,-19.4%,63.1µM*,?,11.2µM*
